Bioassay records: PubChem, National Center for Advancing Translational Sciences (NCATS)
D3 antag – antagonists of human D3 dopamine receptor. 2.5% of 360,000 active. AID 652054. P35462. D3R cells, DiscoveRx beta-arrestin luminescence, antagonist mode; stronger effect = lower value. max response, negative = inhibition, %; in the data active = max response below about -50%; inconclusive = no clear call, values can overlap the other calls; note: % is set by controls: 0 for no effect and ±100 for the full control effect
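Cells plated overnight at 1500 cells/well, then exposed to library compounds with dopamine controls for 90 minutes at 37 degrees C. DiscoveRx reagent added for 30–60 minutes at room temperature; luminescence read, quantitative HTS format.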
MmCpn inh – inhibitors of Methanococcus maripaludis chaperonin TRiC (MmCpn); 0.031% of 330,000 active; Potency, µM (titrated, usually from 76.9 µM), inactives show at the top dose activity, negative = inhibition, actives largely listed as inhibitors; purified Mm-Cpn ATPase, ADP Transcreener TR-FRET; AID 504842; active = well fitted inhibition curve with a large enough effect; inconclusive = small, poorly fitted or top-dose-only effect; note: potency is the fitted concentration of half-maximal effect; % is set by controls: 0 for no effect and ±100 for the full control effect; nearly all actives have a fitted effect of over 80% in size
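25 nM Mm-CPN + cpd, 10 min 37°C; + 10 uM ATP, 30 min 37°C; buffer 30 mM Tris pH 7.4, 100 mM KCl, 5 mM MgCl2, 1 mM DTT; Transcreener ADP HTRF detection 30 min RT.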
Rango-impB inh – Rango-importin beta binding inhibition; Potency, µM (titrated, usually from 92.2 µM), without a hit: at the top dose inhibition of complex formation; 0.031% of 340,000 active; Q14974; Rango CFP/YFP FRET sensor + importin beta, 45 min;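 note: potency is the fitted concentration of half-maximal effect; 0% = DMSO wells and 100% = buffer wells lacking importin beta; nearly all actives have a fitted effect of over 15% in size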
Target sequence (Q14974 whole entry, looked up): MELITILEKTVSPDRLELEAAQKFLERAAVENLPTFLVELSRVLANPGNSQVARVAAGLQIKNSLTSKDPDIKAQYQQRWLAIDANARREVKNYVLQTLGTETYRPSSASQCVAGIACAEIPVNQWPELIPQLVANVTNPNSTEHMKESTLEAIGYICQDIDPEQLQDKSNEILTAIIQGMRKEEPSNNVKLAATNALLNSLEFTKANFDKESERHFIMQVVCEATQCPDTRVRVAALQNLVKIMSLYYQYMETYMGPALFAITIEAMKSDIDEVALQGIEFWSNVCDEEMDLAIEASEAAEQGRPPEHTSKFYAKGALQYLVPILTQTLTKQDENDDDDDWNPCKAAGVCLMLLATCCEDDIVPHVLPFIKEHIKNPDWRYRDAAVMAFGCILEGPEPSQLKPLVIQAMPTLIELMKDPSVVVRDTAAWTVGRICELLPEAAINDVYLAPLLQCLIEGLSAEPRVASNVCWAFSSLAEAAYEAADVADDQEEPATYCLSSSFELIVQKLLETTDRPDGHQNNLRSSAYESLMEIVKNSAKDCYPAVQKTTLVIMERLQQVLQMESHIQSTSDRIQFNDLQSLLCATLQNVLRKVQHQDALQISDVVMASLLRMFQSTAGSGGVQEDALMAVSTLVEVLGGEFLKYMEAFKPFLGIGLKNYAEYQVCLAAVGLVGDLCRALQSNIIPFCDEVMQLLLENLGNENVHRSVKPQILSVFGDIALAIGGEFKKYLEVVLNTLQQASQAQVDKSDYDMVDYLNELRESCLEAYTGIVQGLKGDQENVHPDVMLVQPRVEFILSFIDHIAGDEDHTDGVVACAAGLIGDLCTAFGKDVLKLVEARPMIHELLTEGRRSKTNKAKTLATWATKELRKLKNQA
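FRET biosensor (snurportin 1 IBB flanked by EYFP and cerulean), 50 nM, with compound 5 min, then 0.125 microM importin beta in PBS, 1 mM DTT, 0.02% Tween-20, 0.1% BSA. CFP/YFP ratio read after 45 min at room temperature; pre-read flags interference.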
PTAP TSG101 blk – blocks PTAP/TSG101 interaction to inhibit HIV-1 budding. Potency, µM (series often up to 115 µM), for inactives: at the highest dose activity change, negative = inhibition, usual class: inhibitors. Fluorescence polarization, FITC-PTAP peptide / Tsg101 binding. AID 493005. Q99816. 340,000 tested, under 10 active; active = well fitted inhibition curve with a large enough effect in the main read-out, with a control signal flat, not every such curve was filed as active; inconclusive = small, poorly fitted or top-dose-only effect, or effect the other way, or a change in a side signal; inactive = no such curve, though single readings can be large or run the other way; note: potency is the fitted concentration of half-maximal effect; % of control where 0% means no effect
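Fluorescence polarization binding of Tsg101 binding domain (10 uM final) to FITC-labeled PTAP peptide (50 nM final) in HEPES pH 7.5 buffer with NaCl, Tween 20, EDTA, TCEP. Compounds added before peptide; binding 20 min at RT.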
Rango release inh – prevents RanGTP from dissociating the Rango-importin beta complex. Biochemical FRET Rango-importin beta, RanGTP-induced dissociation. 0.071% of 340,000 active. Potency, µM (highest dose often 46.1 µM), without a hit: at the top dose activity change, negative = inhibition. O95149+P62826. AID 540253; note: potency is the fitted concentration of half-maximal effect; % of control where 0% means no effect; nearly all actives have a fitted effect of over 45% in size
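Compounds sat 5 min at room temperature with 0.1 uM Rango biosensor plus 0.25 uM importin beta, then FRET pre-read. RanGTP-RCC1 (0.6 uM Ran, 2mM GTP, 0.2 uM RCC1) added for 45 min, and the CFP/YFP post-read measured blocked complex dissociation.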
D3 ag – D3 dopamine receptor (human) agonism; P35462; 0.58% of 410,000 active; max activation, %; D3R DiscoveRx beta-arrestin cells, luminescence, 90 min; in the data active = max activation above about 30%; note: 0% is about no effect
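Agonist mode: compounds and dopamine controls were applied to plated cells for 90 min at 37 degrees C after an overnight attachment at 1500 cells/well. Luminescent read-out followed 30 - 60 minutes at room temperature with DiscoveRx detection reagent.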
* = called active by the depositor; ? = inconclusive; . = not tested or not shown; + = active, no number. Only some compounds are listed: those with a hit (about 2.9% of all), similar ones and a draw of the others. Unless noted, calls come from the whole dose curve.

SMILES	D3 antag	MmCpn inh	Rango-impB inh	PTAP TSG101 blk	Rango release inh	D3 ag
CCOc1ccccc1CNCCNCC(C)O (stereo not given)	-26	-2%	-2%	-6%	-12%	-12
CN1CCN(C(=S)SCC(=O)N2CCCc3ccccc32)CC1	-61*	2%	1%	-6%	-15%	-50
Cc1cc(OCCOCCN2CCCC2)ccc1C(C)C	-58*	?	?	-5%	-11%	-10
COc1cccc(CNc2nccn(-c3cc(C)cc(C)c3)c2=O)c1	.	.	.	.	.	5
CC1CCc2nn(CC(=O)Nc3cccc(C(F)(F)F)c3)c(=O)cc2C1 (stereo not given)	.	.	.	.	.	-5
CCC(Sc1nncn2c1cc1occc12)C(=O)Nc1ccc(C)c(Cl)c1 (stereo not given)	.	.	.	.	.	-5
NC(=S)NN=Cc1c[nH]c2nccnc12	+	.	.	.	.	-31
Cc1ccc(C)c(N)c1	-1	2%	0%	0%	0%	-9
CCc1ccccc1NC(=O)C1(C)Cc2ccccc2C(=O)O1 (stereo not given)	.	.	.	.	.	5
CCOC(=O)C1CCN(Cc2ccc(F)c(Br)c2)CC1	-78*	1%	0%	-8%	1%	-49
COc1ccc(-c2cc(C)no2)cc1S(=O)(=O)NCCCN1CCN(c2ccccc2)CC1	-58*	-3%	-2%	6%	19%	0
O=C(/C=C/NNC(=O)c1ccccc1)c1ccccc1	-53*	-2%	?	-3%	-27%	-12
Cc1ccc(/C=C/C(=O)c2ccccc(=O)c2O)cc1C	-4	-6%	?	-3%	8.2µM*	-4
Clc1ccc(OCCCNCc2ccccc2)c(Br)c1	-79*	-3%	1%	.	-5%	-21
Cc1c(Cl)cccc1NC(=O)CCN1C(=O)c2ccccc2Sc2ncccc21	.	.	.	.	.	-15
COc1ccc(-n2cnc3cc(NS(=O)(=O)c4ccccc4)ccc32)cc1	-87*	-16%	-4%	0%	0%	5
N#C/C(=C\c1cn(CCOc2ccccc2F)c2ccccc12)C(=O)NCc1cccs1	5	0%	?	2%	5.8µM*	4
CCOc1c(Cl)cc(C(=O)NCCN2CCCCC2)cc1Cl	-73*	0%	2%	0%	3%	-52
CN(C)/C=C/c1oc2ccc(O)cc2c1[N+](=O)[O-]	-52*	-13%	1%	-3%	?	-6
O=C(CCSc1ccc(Br)cc1)c1ccc(O)cc1	11	2%	-5%	-6%	-1%	1
COc1ccc(-c2cc3nc(NCC4CCCCC4)n(C)c(=O)c3s2)cc1OC	98	.	.	.	.	37*
O=C(NCc1ccc2c(c1)OCO2)c1ccc(N2CCCCCC2)c([N+](=O)[O-])c1	-60*	2%	4%	6%	1%	-11
COc1ccc(/C=C2/SC(=O)N(CCNC(=O)C3COc4ccccc4O3)C2=O)cc1 (stereo not given)	17	1%	-5%	4%	28%	9
Cc1ccc(C)c(S(=O)(=O)N/N=C/c2ccc(C(=O)O)cc2)c1	-19	-1%	-1%	-8%	13%	-19
CC(=O)c1ccc2c(c1)N(C)c1ccccc1S2	-19	-8%	?	-1%	?	4
SMILES	D3 antag	MmCpn inh	Rango-impB inh	PTAP TSG101 blk	Rango release inh	D3 ag
O=C(NCC(c1ccco1)N1CCc2ccccc2C1)c1ccc(F)cc1 (stereo not given)	-21	-2%	4%	-2%	36%	-26
CCc1ccccc1NC(=O)c1ccc(CN2C(=O)CCn3nc(C)cc32)cc1	.	.	.	.	.	-1
CCc1ccc(CNc2ncnc3c2nc2n3CCCC2)cc1	.	.	.	.	.	1
C[C@@H]1CN([C@@H](C)CO)C(=O)Cc2cc(NC(=O)Nc3cccc4ccccc34)ccc2O[C@@H]1CN(C)Cc1ccc(C(F)(F)F)cc1	-61*	-6%	2%	-4%	1%	-33
S=C(Nc1ccc(Cl)cc1)NC1CC2CCC(C1)N2Cc1ccccc1 (stereo not given)	-76*	0%	0%	-2%	-8%	-14
COc1ccc(-c2csc(N(CCCN(C)C)C(=O)c3ccccc3Cl)n2)cc1	-71*	.	-4%	2%	-16%	-24
CCCCCCCCCCCC(=O)OCC(O)CO (stereo not given)	.	.	.	.	.	8
Cc1ccc(C2N(c3ccc(Cl)cc3)C(=O)N3CCCN23)cc1 (stereo not given)	3	-2%	1%	-3%	-6%	8
COc1cc(C(=O)Nc2cccc(C)c2C)ccc1OCC(=O)N1CCOCC1	1	3%	?	-1%	-2%	-2
Cc1ccc(C)c(NC(=O)c2nnn(CC(=O)Nc3cccc(C)c3C)c2N)c1	.	.	.	.	.	40*
CCc1ccccc1Nc1nn2c(=O)c3ccc(C(=O)NCCCOC(C)C)cc3nc2s1	.	1%	.	.	.	-12
Cc1ccccc1N1C(S)=C(C#N)C(=O)NC1c1cccs1 (stereo not given)	-73*	-3%	0%	-6%	-7%	-2
Cc1cc2nc(-c3ccco3)c(CC(C)(C)C)n2c(C)c1Br	0	.	.	.	.	1
COC(=O)Cc1ccc(NC(=S)N2CCN(c3ccc(OC)cc3)CC2)cc1	6	0%	4%	-3%	15%	4
Cc1cccc2cc(C#N)c(N3CCOCC3)nc12	35	0%	?	2%	18µM*	0
CC(NCC1COc2ccccc2O1)C(=O)NCc1ccccc1 (stereo not given)	-29	0%	5%	0%	24%	-20
Cc1cccc(C)c1Cn1c(C)c(C(=O)NCCC#N)sc1=O	1	.	.	.	.	6
CCOC(=O)c1oc2ccccc2c1CN1CCN(c2ccccc2)CC1	-77*	-1%	0%	-1%	8%	-4
O=C(Cn1c2[n+](c3ccc(C(F)(F)F)cc31)CCCCC2)c1ccc2c(c1)OCCO2	?	1%	-3%	-1%	-4%	-3
COc1cc(/C=C2\SC(=S)N(NC(=O)c3ccccc3O)C2=O)ccc1O	-16	-3%	?	5%	-3%	-3
CC(=O)c1cccc(NC(=O)CSc2nc3ccccc3nc2Cc2ccc(F)cc2)c1	.	.	.	.	.	-1
